Screening results from PubChem BioAssay.
S16 viability: toxic to S16 Pmp22-F2sN Schwann cells | S16 Pmp22-F2sN Schwann cells viability, CellTiter-Glo, 24 h | Potency, µM (series often up to 57.5 µM), inactives show at the top dose activity change, negative = cytotoxicity, actives largely listed as cytotoxic | 43,000 compounds, 0.48% hits | AID 1508642; also: nearly all actives have a fitted effect of over 65% in size
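Viability was measured by CellTiter-Glo luminescence (15 min, room temperature). This followed 24 h at 37 °C of compound exposure (23 nL pin transfer) in S16 Pmp22-F2sN Schwann cells, 500-1,000 per well.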
SKOV3 invasion: inhibitors of ovarian cancer cell adhesion and invasion in omental model; Potency, µM (series often up to 45.8 µM), inactives show at the highest dose activity change, negative = inhibition, usual class: inhibitors; SKOV3ip1-GFP adhesion/invasion on 3D omental model, fluorescence; 46,000 compounds, 0.1% hits;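 also: plate controls were DMSO wells for no effect and tomatine positive control wells for full effect; nearly all actives have a fitted effect of over 65% in size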
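Primary human omental fibroblast/mesothelial 3D culture pre-formed 48 h. SKOV3ip1-GFP cells added with compounds (0.36-46 umol/L), incubated 2 h RT/16 h 37 C, fixed; GFP cells quantified at 488/509 nm.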
pS6 MEF inh: reduces mTORC1 signaling in Tsc2 and p53 null MEF cells; AID 493208; Potency, µM (highest dose often 38.3 µM), inactives show at the top dose activity change, negative = inhibition, hits mostly inhibitors; 44,000 compounds, 0.78% hits; Tsc2-/- p53-/- MEF, phospho-rpS6 immunofluorescence/PI, 24 h;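 also: plate controls were DMSO for no effect and rapamycin for full effect; nearly all actives have a fitted effect of over 50% in size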
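Tsc2-/-, p53-/- MEFs (empty-vector stable line) in DMEM + 10% FBS were treated with compounds 24 h at 37 degree Celsius, fixed, and immunostained for phospho-rpS6 (Alexa-488) with propidium iodide counterstain. Laser-scanning cytometry gave % positive cells, normalized against 7.5 nM rapamycin and DMSO.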
p53null 39C kill: p53 null cell cytotoxicity, nonpermissive temperature; 55,000 compounds, 0.97% hits; H1299 p53-null (neo) cells, 39C, ATPlite viability, 24 h; Potency, µM (top dose mostly 46.1 µM), inactives show top-dose activity, negative = cell killing, hits mostly cytotoxic;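 also: 0% = DMSO only and -100% = full killing by 100 µM tamoxifen; nearly all actives have a fitted effect of over 50% in size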
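Cells seeded at 600/well, 37C overnight. Compound added (up to 46 uM), plates shifted to 39C for 24 hr. ATPlite added, luminescence read after 20 min at room temperature.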
p53null 32C tox: selectivity test: cytotoxicity in p53 null cells, permissive temperature. H1299-neo p53 null cells, ATP luminescence, 24 h, 32C. Potency, µM (top dose mostly 46.1 µM), inactives show at the top dose activity change, negative = cytotoxicity, hits mostly cytotoxic. 55,000 compounds, 0.62% hits. AID 903;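 also: 0% = DMSO only and -100% = full killing by 100 µM tamoxifen; nearly all actives have a fitted effect of over 55% in size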
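H1299-neo (p53 null) cells, 600/well, treated 24 h at 32C with compound up to 46 uM; ATPlite luminescence viability, normalized to DMSO and 100 uM tamoxifen; AC50 by Hill fit.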
PMP22 txn: modulates PMP22 transcription in S16 Schwann cells; Potency, µM (titrated, usually from 57.5 µM), without a hit: top-dose activity change, negative = inhibition, hits mostly inhibitors; S16 Pmp22-F2sN Schwann cells (luciferase reporters placed in the Pmp22 gene), FLuc/NLuc coincidence luminescence, 24 h; 43,000 compounds, 2% hits; active = clear falling dose curves in both reporters; inconclusive = both reporters move, but less clearly or upward; inactive = either reporter flat; the % is the NLuc reporter signal
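S16(c9) Schwann cells with FLuc/NLuc coincidence reporter in the Pmp22 3' UTR; compounds pin-transferred, 24 h at 37C. Dual-luciferase read: FLuc first, then NLuc after Stop&Glo, each 10 min at room temperature.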
Numbers without * were called inactive; i = inactive; ? = inconclusive; / = not tested or not shown; [ ] = another dose, or the depositor's remark. A selection: hits, their analogues and other compounds. The true share with any hit is near 3.1%. Unless noted, calls follow the shape of the dose curve; as a rule, active = well fitted curve in the direction sought with a large enough effect; inconclusive = small, poorly fitted or top-dose-only effect, or another doubt; inactive = no such curve, though single readings can be large; an effect the other way counts as inactive or inconclusive. Unless noted, % is scaled to controls: 0 for no effect and ±100 for the full control effect; potency is read from the fitted curve at half-maximal effect.

SMILES | S16 viability | SKOV3 invasion | pS6 MEF inh | p53null 39C kill | p53null 32C tox | PMP22 txn
O=C(CSc1nc2c([nH]c3ccccc32)c(=O)n1-c1ccccc1)c1ccccc1 | 11% | i | -14% | 24% | 4% | -17%
COc1ccc(Nc2cc(C)nc(-n3nc(C)cc3C)n2)cc1Cl | ? | 3% | ? | ? | -7% | 5.5µM*
COc1ccc(CCNC(=O)CCCn2c(=O)c3ccccc3n(CC(=O)Nc3cc(Cl)ccc3C)c2=O)cc1OC | 20% | i | ? | 13µM* | ? | ?
CC(C)c1ccc(Nc2c(-c3ccccc3O)nc3cnccn23)cc1 | -9% | -11% | -25% | 25µM* | 34% | ?
COc1ccc(CCNC(=O)CCCn2nc(C)c3sc4ccccc4c3c2=O)cc1OC | -10% | -1% | 18µM* | ? | ? | -32%
C=C1C(=CC=C2CCC[C@]3(C)[C@@H]([C@H](C)CCCC(C)(C)O)CC[C@@H]23)C[C@@H](O)C[C@@H]1O | / | 0% | / | / | / | /
COc1ccc(CCNC(=O)C(C)n2nc(C)c3sc4ccccc4c3c2=O)c(OC)c1 (configuration not stated) | 0% | i | 2.9µM* | ? | -21% | -10%
CC(C)Sc1ncc(Cl)c(C(=O)Nc2nnc(C(C)C)s2)n1 | 24% | -12% | -10% | -13% | -1% | 9%
COc1ccccc1N1CCN(C(CNC(=O)C(=O)NCc2cccnc2)c2cccnc2)CC1 (configuration not stated) | -6% | 23% | -1% | 20µM* | ? | ?
COC(=O)c1ccc(NC(=O)CC2Nc3cc(C)c(C)cc3NC2=O)cc1 (configuration not stated) | 2% | 4.5µM* | -8% | 2% | -7% | -16%
CCc1ccc(-n2c(=O)c3c4c(sc3n(CC(=O)c3ccc(F)cc3)c2=O)CCC4)cc1 | -19% | -21% | 5.2µM* | -25% | 3% | ?
Cc1ccc2nc(-c3sc4nc(C)ccc4c3N)[nH]c2c1 | / | / | / | 10µM* | 11µM* | /
O=C(O)c1ccc(-c2cc3cccnc3c(-c3ccc4nonc4c3)n2)cc1 | / | 7% | / | / | / | /
CCCNC(=O)CSc1c2c(nc3ccc(Cl)cc13)CCCC2 | 16% | -13% | ? | 57% | 28% | ?
CC(=O)N1c2ccc(S(=O)(=O)NCC3CCC(C(=O)Nc4ccccc4C)CC3)cc2CC1C (configuration not stated) | -8% | 10% | -26% | -9% | -3% | -27%
Cc1ccc2sc(N(CCCN(C)C)C(=O)c3ccco3)nc2c1C | ? | i | 12µM* | ? | -13% | ?
CCCCN(C)CCCNC(=O)C1CCN(c2nc3ccc(CC)cc3s2)CC1 | ? | ? | 18µM* | 13µM* | ? | ?
COc1ccccc1C(=O)Oc1c(Sc2ccccc2)c(C)nn1C(C)(C)C | -21% | -5% | 3% | 13µM* | ? | 14%
COc1ccc(CC(=O)Nc2sc3c(c2C(=O)Nc2ccc(C)cc2)CCCCC3)cc1 | -20% | i | 8% | -26% | 9% | ?
Cc1ccc(C)c(N2CCN(C(=O)c3ccc(Nc4nc5ccccc5n5nnnc45)cc3)CC2)c1 | -28% | 13% | ? | -7% | -5% | -37%
CCc1ccccc1N1CC(c2nc3ccccc3n2CCC2CCCCC2)CC1=O (configuration not stated) | ? | ? | -1% | 16µM* | ? | ?
Clc1ccc(C(c2ccccc2)c2c[nH]c3ccccc23)s1 (configuration not stated) | 27% | 6% | ? | -9% | 7% | ?
Cc1cccc(NC(=O)CCCn2c(C)c3cnn(-c4ccccc4)c(=O)c3c2C)c1C | -4% | i | 1% | -7% | -3% | -22%
CCCc1nn2cc(-c3ccc(C)c(C)c3)nc2s1 | 0% | 4% | 1% | 10µM* | 7.9µM* | 0%
Cc1ccc(C)c(NS(=O)(=O)c2cc3c4c(c2)C(C)C(=O)N4CCC3)c1 (configuration not stated) | -16% | i | 0% | ? | -9% | 13%
SMILES | S16 viability | SKOV3 invasion | pS6 MEF inh | p53null 39C kill | p53null 32C tox | PMP22 txn
CCN1CCN(CCCNC(=O)Cn2c(-c3cccs3)cc3ccccc32)CC1 | ? | -4% | -10% | -1% | 5% | ?
Cc1ccc2[nH]cc(C(c3ccccc3)c3ccc(Cl)s3)c2c1 (configuration not stated) | ? | -8% | ? | 25µM* | 20µM* | -30%
COCCOC(=O)C1=C(C)NC2=C(C(=O)CC(c3ccccc3OC)C2)C1c1cccc(O)c1 (configuration not stated) | / | 8% | / | / | / | /
C[C@H](NCc1ccc2c(c1)nc(NC(=O)c1ccc(-c3cn[nH]c3)s1)n2CCc1ccccc1)C(C)(C)C | / | 19µM* | / | / | / | /
COC(=O)NCC(c1cccnc1)N1CCN(c2ccccc2)CC1 (configuration not stated) | / | / | / | -1% | -2% | /
COc1ccc(N2CCN(C(=O)c3cccc(-n4c(C)nc5cccnc54)c3)CC2)cc1 | -18% | -6% | -12% | 3% | -7% | ?
Clc1cccc(-c2nnnn2Cc2cccnc2)c1Cl | / | -20% | / | / | / | /
Cc1cccc(OCc2ccc(-c3nc(C#N)c(NCCN(C)C)o3)o2)c1 | ? | -16% | 5.2µM* | -18% | 2% | ?
CCOC(=O)c1c(NC(=O)c2ccc(S(=O)(=O)N(C)C)cc2)sc2c1CCN(C)C2 | -7% | ? | ? | -6% | -1% | ?
Cc1ccc(C)c(S(=O)(=O)NCC(c2ccco2)S(=O)(=O)c2ccc(F)cc2)c1 (configuration not stated) | 2% | 1% | 7.4µM* | ? | 39% | -5%
COCCCNC(=O)CSc1c2c(nc3ccc(Cl)cc13)CCCC2 | ? | i | ? | 82% | 24% | ?
Cc1cn2c(-c3cn[nH]c3)cnc2c(Nc2ccc(C(=O)N3CCNCC3)cc2F)n1 | / | -12% | / | / | / | /
CCc1ccccc1N1CC(c2nc3ccccc3n2CCOc2ccc(Cl)c(C)c2)CC1=O (configuration not stated) | ? | -28% | -16% | 18µM* | 39% | ?
COc1ccc(Cn2c(=O)n(-c3ccc(OC)cc3)c(=O)c3c2c2cc(OC)ccc2n3C)cc1 | 3% | 7% | 0% | 8% | 7% | -36%
COc1cccc(/C=C/C(=O)Nc2ccc3nc(N4CCN(C)CC4)cc(C)c3c2)c1OC | 32µM* | ? | ? | 20µM* | ? | ?
CC(C)c1ccc(Nc2c(-c3ccccn3)nc3ccccn23)cc1 | 8.9µM* | ? | -19% | ? | 59% | 14µM*
Cc1ccc(NC2=CC(=O)C(=O)c3ccccc32)cc1 | / | / | / | 3.5µM* | 4µM* | /
